Measurements: PubChem BioAssay (NCI)
This is part of a sample that, as a whole, favours compounds with a hit. Of some 79,000 tested, about 15% had one in any assay. Calls of active or inactive are those of the source. Rule as the data show it: active = growth inhibition above about 70%; inactive = the rest.

Tests used:
[1] = NCI Yeast Anticancer Drug Screen. Data for the mec2-1 strain (AID 157); details: S. cerevisiae mec2-1 strain, stronger effect = higher value
How it was run: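 Readout is yeast growth inhibition, normalised to vehicle-treated controls, in the mec2-1 strain exposed to compound.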

[2] = NCI Yeast Anticancer Drug Screen. Data for the rad14 strain (AID 159);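 also: 0% = growth of vehicle-treated control cultures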; details: S. cerevisiae rad14 strain growth inhibition, stronger effect = higher value
How it was run: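 A mutant yeast strain defective in DNA damage repair is treated with compound; inhibition of its growth is scored against untreated, vehicle-exposed cultures.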

[3] = NCI Yeast Anticancer Drug Screen. Data for the sgs1 mgt1 strain (AID 161);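 also: 0% = growth of cultures given vehicle only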; details: S. cerevisiae sgs1 mgt1 strain, stronger effect = higher value
How it was run: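 Percent growth inhibition was derived by comparing compound-exposed mutant yeast with vehicle-exposed cultures. The strain carries alterations in DNA damage repair.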

[4] = NCI Yeast Anticancer Drug Screen. Data for the CLN2oe strain (AID 163);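 also: 0% = growth of vehicle-only control cultures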; details: S. cerevisiae CLN2oe strain, stronger effect = higher value
How it was run: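 Values reflect how much compound exposure reduced yeast growth, referenced to vehicle-exposed cells. Assay organism is a strain with a defined genetic change affecting cell-cycle control.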

[5] = NCI Yeast Anticancer Drug Screen. Data for the cln2 rad14 strain (AID 165);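 also: 0% = growth equal to vehicle treated cultures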; details: S. cerevisiae cln2 rad14 strain, stronger effect = higher value
How it was run: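 Relative to vehicle controls, growth inhibition of compound-treated cln2 rad14 yeast was recorded.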

[6] = NCI Yeast Anticancer Drug Screen. Data for the bub3 strain (AID 167); details: S. cerevisiae bub3 mutant strain, stronger effect = higher value
How it was run: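 Steps: expose the mutant yeast strain to compound; grow alongside vehicle-treated cultures; measure growth; express inhibition against the vehicle cultures.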

[7] = NCI Yeast Anticancer Drug Screen. Data for the wt2 strain (AID 169);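 also: 0% = growth of vehicle-treated yeast cultures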; details: S. cerevisiae wt2 strain growth inhibition, stronger effect = higher value
How it was run: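 Values express reduction in yeast growth under compound treatment, referenced to vehicle-treated cells.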

[8] = NCI Yeast Anticancer Drug Screen. Data for the mlh1 strain (AID 171);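 also: 0% = growth of vehicle-treated control cultures of the same strain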; details: S. cerevisiae mlh1 strain growth inhibition, stronger effect = higher value
How it was run: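 Steps: expose the defined-mutant yeast strain to compound; expose a parallel culture to vehicle; measure growth; express compound effect as inhibition relative to the vehicle culture.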

[9] = NCI Yeast Anticancer Drug Screen. Data for the sgs1 strain (AID 173);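 also: 0% = growth of vehicle-only control cultures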; details: S. cerevisiae sgs1 mutant, stronger effect = higher value
How it was run: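 Treat defined-mutant yeast with compound; measure growth; calculate inhibition relative to vehicle-treated cells.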

[10] = NCI Yeast Anticancer Drug Screen. Data for the mlh1 rad18 strain (AID 175); details: S. cerevisiae mlh1 rad18 strain growth inhibition, stronger effect = higher value
How it was run: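 Test agents were incubated with a yeast strain of defined genotype (DNA damage repair defect). Inhibition of growth was derived by comparison with vehicle-exposed cultures.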

[11] = NCI Yeast Anticancer Drug Screen. Data for the rad18 strain (AID 177); details: S. cerevisiae rad18 mutant growth inhibition, stronger effect = higher value
How it was run: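 A genetically defined yeast mutant impaired in DNA damage repair was treated with test compounds, then its growth was measured against cultures receiving vehicle alone.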

[12] = NCI Yeast Anticancer Drug Screen. Data for the rad52 strain (AID 147);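 also: 0% = growth of vehicle-treated control cultures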; details: S. cerevisiae rad52 mutant growth inhibition, stronger effect = higher value
How it was run: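 Screen used a yeast mutant impaired in DNA repair. After compound exposure, growth was measured. Values reflect inhibition compared with vehicle-treated cells.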

[13] = NCI Yeast Anticancer Drug Screen. Data for the wt1 strain (AID 149);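 also: 0% = growth of vehicle-treated wt1 cultures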; details: S. cerevisiae wt1 strain (SPY 50644) growth inhibition, stronger effect = higher value
How it was run: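 Compounds are added to wt1 yeast cultures. Growth is then measured. Inhibition is expressed relative to vehicle-treated controls.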

[14] = NCI Yeast Anticancer Drug Screen. Data for the rad50EPP+ strain (AID 151);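 also: 0% = growth of vehicle-treated control cultures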; details: S. cerevisiae rad50 mutant strain, stronger effect = higher value
How it was run: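 Exposing the rad50EPP+ strain to each compound, growth was compared with vehicle-only cultures to give inhibition.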

[15] = NCI Yeast Anticancer Drug Screen. Data for the mgt1 strain (AID 153); details: S. cerevisiae mgt1 mutant growth inhibition, stronger effect = higher value
How it was run: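 Genetically defined yeast (mgt1) treated with compound; inhibition of growth expressed against vehicle-treated controls.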

[16] = NCI Yeast Anticancer Drug Screen. Data for the rad50 strain (AID 155);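 also: 0% = growth of vehicle-only cultures of the same strain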; details: S. cerevisiae rad50 strain growth inhibition, stronger effect = higher value
How it was run: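 Inhibition values express reduced yeast growth in compound-treated cultures relative to vehicle-treated controls.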

[17] = at 5.0 µM (retest, dose inferred, filed as 0.5)
[18] = at 50.0 µM (retest, dose inferred, filed as 5.0)

Measured: growth inhibition

NC1=NNC2(C(N)=N1)c1ccccc1-c1ccccc12
inactive: [1]; [17] -1% | [1]; at 11.0 µM 11% | [1]; at 33.0 µM 29% | [1]; [18] 18% | [2]; at 1.2 µM -18% | [2]; at 3.7 µM -22% | [2]; at 11.0 µM -25% | [2]; at 33.0 µM 1% | [3]; [17] -9% | [3]; [18] 43% | [3]; at 50.0 µM 64.5% | [4]; at 1.2 µM 9% | [4]; at 3.7 µM 15% | [4]; at 11.0 µM 21% | [4]; at 33.0 µM 39% | [5]; [17] 3% | [5]; [18] 57% | [6]; at 1.2 µM 26% | [6]; at 3.7 µM 25% | [6]; [17] -27% | [6]; at 11.0 µM 26% | [6]; at 33.0 µM 38% | [6]; [18] 54% | [6]; at 50.0 µM 45.1% | [7]; at 1.2 µM -10% | [7]; at 3.7 µM -16% | [7]; at 11.0 µM -18% | [7]; at 33.0 µM -2% | [8]; at 1.2 µM 10% | [8]; at 3.7 µM -2% | [8]; at 11.0 µM 3% | [8]; at 33.0 µM 53% | [9]; at 1.2 µM 12% | [9]; at 3.7 µM 17% | [9]; at 11.0 µM 11% | [9]; at 33.0 µM 33% | [10]; [17] -25% | [11]; at 1.2 µM -4% | [11]; at 3.7 µM -5% | [11]; at 11.0 µM -17% | [11]; at 33.0 µM 18%
active: [1]; at 50.0 µM 71.9% | [1]; at 100.0 µM 96% | [2]; at 100.0 µM 97% | [4]; at 100.0 µM 97% | [5]; at 50.0 µM 81% | [6]; at 100.0 µM 97% | [7]; at 100.0 µM 97% | [8]; at 100.0 µM 97% | [9]; at 100.0 µM 97% | [10]; [18] 81% | [10]; at 50.0 µM 79.3% | [11]; at 100.0 µM 97%

CCN(CC)CCNc1ccc2ncn3c4cc(OC)c(OC)c(=O)c4c(O)c1c23
inactive: [12]; at 1.2 µM 15% | [12]; at 3.7 µM 14% | [12]; at 11.0 µM 40% | [12]; at 33.0 µM 36% | [12]; at 100.0 µM 59% | [13]; at 1.2 µM -82% | [13]; at 3.7 µM 1% | [13]; at 11.0 µM 2% | [13]; at 33.0 µM 4% | [13]; at 100.0 µM 6% | [14]; at 1.2 µM 1% | [14]; at 3.7 µM 3% | [14]; at 11.0 µM 11% | [14]; at 33.0 µM 20% | [14]; at 100.0 µM 26% | [15]; at 1.2 µM 1% | [15]; at 3.7 µM 2% | [15]; at 11.0 µM 3% | [15]; at 33.0 µM 4% | [15]; at 100.0 µM 7% | [16]; at 1.2 µM 5% | [16]; at 3.7 µM 15% | [16]; [17] 2% | [16]; at 11.0 µM 30% | [16]; at 33.0 µM 46% | [16]; [18] -3% | [16]; at 50.0 µM 65.5% | [16]; at 100.0 µM 66% | [1]; at 1.2 µM -2% | [1]; at 3.7 µM -1% | [1]; [17] -3% | [1]; at 11.0 µM 0% | [1]; at 33.0 µM 8% | [1]; [18] -12% | [1]; at 50.0 µM 23.5% | [1]; at 100.0 µM 11% | [2]; at 1.2 µM -1% | [2]; at 3.7 µM 0% | [2]; at 11.0 µM 5% | [2]; at 33.0 µM 4% | [2]; at 100.0 µM 8% | [3]; [17] 10% | [3]; [18] 17% | [3]; at 50.0 µM 12.8% | [4]; at 1.2 µM -6% | [4]; at 3.7 µM -4% | [4]; at 11.0 µM 0% | [4]; at 33.0 µM -2% | [4]; at 100.0 µM 5% | [5]; [17] -5% | [5]; [18] 48% | [5]; at 50.0 µM 26.4% | [6]; at 1.2 µM -1% | [6]; at 3.7 µM -3% | [6]; [17] 11% | [6]; at 11.0 µM 0% | [6]; at 33.0 µM -2% | [6]; [18] 16% | [6]; at 50.0 µM 11.8% | [6]; at 100.0 µM 4% | [7]; at 1.2 µM -3% | [7]; at 3.7 µM 0% | [7]; at 11.0 µM 1% | [7]; at 33.0 µM 1% | [7]; at 100.0 µM 2% | [8]; at 1.2 µM -1% | [8]; at 3.7 µM 0% | [8]; at 11.0 µM 1% | [8]; at 33.0 µM 3% | [8]; at 100.0 µM 7% | [9]; at 1.2 µM 0% | [9]; at 3.7 µM 5% | [9]; at 11.0 µM 3% | [9]; at 33.0 µM 4% | [9]; at 100.0 µM 5% | [10]; [17] 38% | [10]; [18] -10% | [10]; at 50.0 µM 20.3% | [11]; at 1.2 µM -4% | [11]; at 3.7 µM -1% | [11]; at 11.0 µM 5% | [11]; at 33.0 µM -7% | [11]; at 100.0 µM 1%
